This is part of a sample that, as a whole, favours compounds with a hit. Of some 79,000 tested, about 15% had one in any assay. Activity calls are given as the source filed them. Cut-off read from the data, not from the text of the source: active = growth inhibition above about 70%; inactive = the rest.

This passage reports growth inhibition results from PubChem BioAssay (NCI).

The assay is described as follows: NCI Yeast Anticancer Drug Screen. Data for the rad50 strain (AID 155).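 Note: 0% = growth of vehicle-only cultures of the same strain.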 As to conditions: S. cerevisiae rad50 strain growth inhibition; at 50.0 µM (retest, dose inferred, filed as 5.0); active compounds read high. In a few lines: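 Genetically altered yeast (DNA repair pathway); compound treatment; growth inhibition vs vehicle ctrl.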
As for `CCC(c1ccc(OC)cc1)C(O)(CC)c1ccc(OC)cc1` (stereo not given), the growth inhibition is 98% (active).

For `Cc1c(Cl)c(S(N)(=O)=O)cc2c1NC=NS2(=O)=O`, the growth inhibition is -10% (inactive).

For `CCCCCCCCNc1ncnc2c1cnn2C`, the growth inhibition is 69% (inactive).

Regarding `Cc1cc(N)c(C)c2c1[nH]c1ccc(Br)cc12`, the growth inhibition was 96% (active).

Turning to `C(=C\c1cnnc2ccccc12)/c1ccco1`, the growth inhibition was 32% (inactive).

On to `Cc1cc(N(CCCCl)CCCCl)ccc1C=Nc1cccc(Cl)c1`, for which the growth inhibition is 40% (inactive).

For the compound `CCC[CH2][Sn]([CH2]CCC)([O]C(=O)c1cc(F)ccc1F)[O]C(=O)c1cc(F)ccc1F`, the growth inhibition was 42% (inactive).

In the case of `O=[N+]([O-])c1ccc(N2N=NC(CN3CCOCC3)C2N2CCOCC2)cc1` (stereo not given), the growth inhibition was 42% (inactive).

For the compound `O=CC(I)=C(c1ccccc1)c1ccccc1`, the growth inhibition was 21% (inactive).

On to `CCC/C(=N\O)S(=O)(=O)c1ccc(NN=O)nc1`, for which the growth inhibition is -11% (inactive).

Regarding `COc1cc(Cc2n[nH]c(=S)n2-c2ccccc2)c(S(N)(=O)=O)cc1OC`, the growth inhibition is 4% (inactive).

For `CC(=O)Nc1ccc(C(C)(C)c2ccc(C)cc2)cc1`, the growth inhibition is 95% (active).

As for `CC(C)=NOc1ccc([N+](=O)[O-])cc1[N+](=O)[O-]`, the growth inhibition is 87% (active).

`CC(=O)Nc1ccc2c(c1)C(S)c1ccccc1-2` (stereo not given): the growth inhibition was 32% (inactive).

As to `CCN1CC(=O)N(C)C1=S`, the growth inhibition is 5% (inactive).

In the case of `[O-][n+]1c(-c2ccccc2)c(Cl)c(-c2ccccc2)n1O`, the growth inhibition is 75% (active).

For `CCCCCCCCCCCCCCCCN(C)c1ccc(S(=O)(=O)O)cc1[N+](=O)[O-]`, the growth inhibition was 67% (inactive).

As to `Cc1ccc2c(c1)-c1c(c3c(c4c1-c1cc(C)ccc1CC4)C(=O)OC3=O)CC2`, the growth inhibition was 72% (active).

Turning to `C[N+](C)(CCO)Cc1ccccc1`, the growth inhibition was 10% (inactive).

In the case of `CCOC(=O)C(C)(C)Oc1ccc2c(=O)cc(-c3ccccc3)oc2c1`, the growth inhibition is 95% (active).

In the case of `CS(=O)c1cc(=O)c2ccccc2s1` (stereo not given), the growth inhibition was 85% (active).

As to `COC(=O)c1c[nH]c2ccc(Br)cc12`, the growth inhibition was 23% (inactive).

As for `CCCCN1C(=O)C(=O)N(c2ccccc2)C1=O`, the growth inhibition is 5% (inactive).

Take `Cc1cc(N)c2cc(OCCOc3ccc4nc(C)cc(N)c4c3)ccc2n1`: the growth inhibition is 91% (active).

`Cc1c2c(c(C)c3c4c(oc13)CCCC4)C=NCC2`: the growth inhibition is 49% (inactive).

As to `CCCC(c1ccc(O)cc1)c1ccc(O)cc1`, the growth inhibition is 98% (active).

Take `CC(C)=NNc1ncnc2nc[nH]c12`: the growth inhibition is 3% (inactive).

Turning to `Clc1ccc(C2=Nc3ccccc3SC(c3ccc(Cl)c(Cl)c3)C2)c(Cl)c1` (stereo not given), the growth inhibition is 16% (inactive).

In the case of `N#Cc1c(Cl)nsc1-c1ccc([N+](=O)[O-])cc1`, the growth inhibition was 35% (inactive).

For the compound `C=CCSc1nc2ccccc2c(=O)n1Cc1ccco1`, the growth inhibition was 59% (inactive).

Regarding `COC(=O)CSc1nc2[nH]c(SC)c(C(N)=O)c2c(=O)n1-c1ccccc1`, the growth inhibition was -4% (inactive).

Turning to `Cc1cc2oc3c(ccc(=O)n3C)c(=O)c2c(C)c1Cl`, the growth inhibition was 38% (inactive).

Take `CC(=O)SC1C(=O)N(C)C(SC(C)=O)C(=O)N1C` (stereo not given): the growth inhibition is -21% (inactive).

Turning to `CCCCCCCCCCCCCCCCOCC(Cl)COP(=O)(O)OP(=O)(O)OCC1OC(n2cc(C)c(=O)[nH]c2=O)CC1O` (stereo not given), the growth inhibition was 99% (active).

For `CCCCCCCCCCNC(=O)CBr`, the growth inhibition is 99% (active).

As to `O=Cc1c(Cn2ccnc2)c2cc([N+](=O)[O-])ccc2n1Cc1ccccc1`, the growth inhibition was 49% (inactive).

With `C=C(C)C1CC2=C(O1)C(=O)c1ccccc1C2=O` (stereo not given), the growth inhibition is 99% (active).

Take `CC(C)C1=CC2=CCC3C(C)(C(=O)O)CCCC3(C)C2CC1` (stereo not given) (tested in a mixture with another compound): the growth inhibition was 80% (active).

Take `ClCC1CSC2(CCCCC2)O1` (stereo not given): the growth inhibition was 3% (inactive).

As to `Oc1cccc2ccc(SSc3ccc4cccc(O)c4n3)nc12`, the growth inhibition was 95% (active).
